# From PubChem
# HT1080 IDH1KD tx = HT-1080 IDH1 knockdown cell toxicity (counter line) | HT-1080 IDH1 knockdown viability, ATP luminescence, 48 h | Potency, µM (doses to about 46.1 µM), without a hit: at the highest dose activity, negative = toxicity, hits mostly cytotoxic | actives 2% (n = 360,000) | AID 686971;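 also: potency is read from the fitted curve at half-maximal effect; 0% = DMSO wells and -100% = cell-free medium wells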
#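 Knockdown cells (IDH1KD HT-1080) received compounds 2 h after plating at 750 cells/well and were kept 48 h at 37 °C in 5% FBS RPMI. A CellTiter-Glo luminescence read gave % activity for curve fitting.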
# IL-1B inflam inh = inhibitors of inflammasome signaling (IL-1 beta secretion); activity change, % at 57.5 µM; AID 743279; THP-1 LPS/ATP IL-1B secretion, AlphaLISA, 16 h; hits give low values; actives 4.7% (n = 360,000); in the data active = activity change below about -50%; inconclusive = mostly about -30% to -49%
#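 Secreted IL-1B measured by AlphaLISA bead assay after 16 h compound exposure of THP-1 cells; compounds (final up to 57.5 uM) added 1 h before LPS (250 ng/mL) and ATP (1.25 mM) stimulation; lower signal means less secretion.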
# DT40 TDP1 no CPT = qHTS for Inhibitors of human tyrosyl-DNA phosphodiesterase 1 (TDP1): qHTS in cells in absence of CPT | Potency, µM (top dose mostly 46.2 µM), inactives show at the highest dose activity change, negative = growth inhibition, most hits filed as inhibitors | DT40 Tdp1-/- hTDP1 cells, no CPT, ATP luminescence, 48 h | actives 15% (n = 420,000); also: potency is read from the fitted curve at half-maximal effect; nearly all actives have a fitted effect of over 55% in size
#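 Luminescent ATP content (CellTiter-Glo) served as the growth readout. Knockout chicken DT40 cells expressing human TDP1 were exposed to compounds without camptothecin for a minimum 48 hr at 37 °C.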
# HT1080-NT tox = kills 2HG-producing HT-1080-NT fibrosarcoma cells; Potency, µM (doses to about 46.1 µM), inactives show at the highest dose activity, negative = less viability, hits mostly cytotoxic; actives 1.6% (n = 360,000); HT-1080-NT fibrosarcoma viability, CellTiter-Glo ATP luminescence, 48 h; AID 686970;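 also: NT is the 2HG producing partner of a matched IDH1 knockdown line; potency is read from the fitted curve at half-maximal effect; 0% = DMSO-treated cells and -100% = media-only wells without cells; nearly all actives have a fitted effect of over 55% in size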
#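 Fibrosarcoma NT cells, 750 per well in 5% FBS RPMI, were exposed to compound for 48 hours. Viability: CellTiter-Glo luminescence.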
# DT40 TDP1 CPT = DT40-hTDP1 cell growth loss with CPT; chicken DT40 Tdp1-/-;hTDP1 cells + 20 nM CPT, ATP luminescence, 48 h; Potency, µM (series often up to 46.2 µM), inactives show top-dose activity change, negative = growth inhibition, most hits filed as inhibitors; actives 12% (n = 420,000); also: potency is read from the fitted curve at half-maximal effect; nearly all actives have a fitted effect of over 55% in size
#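 Chicken DT40 Tdp1-/- cells stably complemented with human TDP1 were seeded at 400 cells/well in medium containing 20 nM camptothecin, exposed to pin-transferred compounds, and grown at 37 °C for at least 48 hr. Viability was read as ATP luminescence.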
# Active calls of the source: *; ? = inconclusive; · = no result given. Rows were chosen to be rich in hits. Some 19% of all compounds tested hit in one or more screens of this group. Unless noted, calls follow the shape of the dose curve; as a rule, active = well fitted curve in the direction sought with a large enough effect; inconclusive = small, poorly fitted or top-dose-only effect, or another doubt; inactive = no such curve, though single readings can be large; an effect the other way counts as inactive or inconclusive. Unless noted, % is scaled to controls: 0 for no effect and ±100 for the full control effect.
SMILES,HT1080 IDH1KD tx,IL-1B inflam inh,DT40 TDP1 no CPT,HT1080-NT tox,DT40 TDP1 CPT
Cc1ccc(NC(=O)c2cccs2)cc1NC(=O)c1cccc(F)c1,0.5%,0.0,?,3.6%,-11.3%
CN(C)/C=C(\C(=O)c1ccccc1)c1nnnn1-c1ccccc1,3.4%,-6.2,-16.4%,0.6%,9.6%
COCCCn1c(SCc2nnc(-c3ccc(OC)c(OC)c3)o2)nc2ccccc2c1=O,?,?,23.1µM*,?,?
CCOC(=O)C1=C(c2ccccc2)NC(SCC(=O)NC2CCCCC2)=C(C#N)C1c1ccco1 (stereo unspecified),-0.9%,-54.6*,1.7%,-0.6%,6.2%
COc1ccc(/C=C2/SC(=S)N(Cc3ccccc3)C2=O)cc1O,?,?,-11.1%,-27.1%,-27.4%
COc1ccccc1NC(=S)N(Cc1ccccc1)Cc1ccccn1,5.7%,-5.3,?,1.6%,?
CCOc1ccc(Cn2c(CNS(=O)(=O)c3ccc(Cl)s3)nc3cccnc32)cc1,·,·,?,·,18.4µM*
COCCCNC(=O)c1cc2cc(Br)ccc2oc1=O,25.2%,10.1,-2.7%,?,-1.8%
Cc1ccc(OCc2nc(-c3ccc(C(=O)N4CCN(c5cc(Cl)ccc5C)CC4)cc3)oc2C)cc1,·,·,11.6µM*,·,23.1µM*
COc1ccc(-n2nnnc2C(c2cccs2)N2CCN(C/C=C/c3ccccc3)CC2)cc1 (stereo unspecified),?,0.0,16.4µM*,?,16.4µM*
O=C(N/N=C/c1ccc(O)cc1)c1[nH]c2ccc(Br)cc2c1-c1ccccc1,4.11µM*,122.3,2.91µM*,4.61µM*,3.66µM*
CC(C)NC(=O)N(C)C[C@H]1Oc2ccc(NC(=O)C3CC3)cc2C(=O)N([C@H](C)CO)C[C@@H]1C,-0.6%,4.3,1.1%,-3.7%,?
COc1ccc(CN(C)CC(=O)Nc2ccc(Cl)cc2C(F)(F)F)c(OC)c1,-13.4%,-12.6,16.4µM*,-8.9%,20.6µM*
O=C(CSc1nc(-c2ccc(F)cc2)[nH]c1-c1ccc(F)cc1)Nc1ccc2c(c1)OCO2,·,·,23.1µM*,·,16.4µM*
Cc1ccc(NC(=O)c2cccc(Cl)c2)nc1,-2.4%,-7.2,-26.3%,-1.8%,-25.4%
CN(C)c1ncnc2c1ncn2[C@H]1CN(Cc2ccco2)C[C@@H](CO)O1,10.4%,-0.8,-2.2%,17.4%,-4.5%
CCOC(=O)C1=CCC(c2ccco2)N(S(=O)(=O)c2ccc(C)cc2)C1 (stereo unspecified),-18.8%,54.9,?,-24.0%,?
COc1ccc(OC)c(CCNc2ncnc3onc(C)c23)c1,·,·,5.17µM*,·,7.31µM*
Cc1ccc(O)c(C(=O)c2cc(C#N)c(=O)n(C(C)c3ccccc3)c2)c1 (stereo unspecified),-8.5%,-14.8,14.6µM*,-25.4%,?
COc1ccc(-c2ccc3c(N)c(C(=O)Nc4ccc(C)cc4C)sc3n2)cc1OC,·,·,?,·,4.11µM*
Cc1ccc(N(C(=O)Cn2nnc(-c3cccs3)n2)C(C(=O)NC2CCCC2)c2ccncc2)cc1 (stereo unspecified),-0.1%,19.3,20.6µM*,10.7%,23.1µM*
O=C(Nc1ccc2nc(-c3cccs3)[nH]c2c1)c1ccco1,-2.9%,-10.4,?,-11.2%,?
ClCCn1cnc2c(SCc3ccccc3Cl)ncnc21,?,-66.8*,0.82µM*,-20.7%,?
S=C(NCCc1ccccc1)N1CCC2CC1c1cc(-c3ccc4c(c3)OCO4)ccc12 (stereo unspecified),?,-9.2,9.2µM*,?,8.2µM*
CC(C)(CO)N=C1NS(=O)(=O)c2cc([N+](=O)[O-])ccc21,1.7%,56.5,?,0.0%,-16.9%
